These results are taken from PubChem BioAssay (NCATS).

Records with an inconclusive call do not appear. Activity calls are given as the source filed them. Calls come from the whole dose curve; as a rule, active = well fitted cell-killing curve with a large enough effect; inconclusive = small, poorly fitted or top-dose-only effect; inactive = flat fitted curve, though single readings scatter. Starred links: 1 amine or outer side, 2 acyl side, 3 side chain; linkers in the order of their positions; H or OH if unused. Positions of bridges follow the written chain, without caps; N, C: chain ends. Non-standard residues stand in square brackets, D forms with d. Residues, ends and D or L forms follow the SMILES beside them. Chains are numbered I, II in the order given. *: point of attachment. Actinocin(9to1) = Cc1c2oc3c(C)ccc(C(=O)[*:1])c3nc-2c(C(=O)[*:2])c(N)c1=O; NMeV = CN[CH](C(=O)O)C(C)C; Cbz = O=C(OCc1ccccc1)*; Sar = CNCC(=O)O
Potency is the fitted concentration of half-maximal effect.

A short description of the assay: qHTS of pediatric cancer cell lines to identify multiple opportunities for drug repurposing: Confirmatory screen for A673 cells (AID 1347110).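 Note: cells exposed to compound for 48 h before the viability read; nearly all actives have a fitted effect of over 65% in size.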 The note with it: A673 Ewing sarcoma cell viability; series mostly up to 45.9 µM. The source says: Drug repurposing or repositioning has been offered as a strategy for drug development in oncology programs. This approach has special potential for childhood cancers and other rare or orphan diseases, where the expected return on new drug development has been a disincentive to pharmaceuticals.
In this project we exploit the poly-pharmacology of drugs to discover new indications via phenotypic screening of a panel of 19 well-characterized cell lines derived from solid tumors seen in children and adolescents. The goal is to identify approved drugs with previously unrecognized anticancer properties that has the potential to reveal new mechanisms and biological processes involved in carcinogenesis or drug resistance. We employed a titration-based paradigm (quantitative high-throughput screening or qHTS), where all compounds were tested at multiple concentrations for their effect on cell viability. Concentration-response curves (CRCs) were derived directly from the primary screen, and both potency and efficacy values were used to identify compounds with robust bioactivity profiles. We screened the NIH Chemical Genomics Center (NCGC) Pharmaceutical Collection (NPC) and Mechanism Interrogation Plate (MIPE) small molecule collections of approved and investigational compounds against these cell lines; and measured metabolically active cells after 48 hours of compound treatment as a proxy for cell viability.
Assay Submitter: Nathalia J. Martinez, National Center for Advancing Translational Sciences, National Institutes of Health, Rockville, MD, USA; email: natalia.martinez@nih.gov.
[1] Shen, M et al. Quantitative high-throughput phenotypic screening of pediatric cancer cell lines identifies multiple opportunities for drug repurposing. Oncotarget 2017 Dec 19;9(4):4758-4772. PMID 29435139.
The cells were obtained from University of North Carolina (UNC), Pediatric Preclinical Testing Program (PPT), and Coriell Institute (CI).
qHTS cell viability assay:
Cells were assayed in growth media at a density of 500-1,000 cells/well. Five microliters of cells were dispensed into 1,536-well, white, solid-bottom, TC-treated plates (Greiner Bio One) using a multidrop dispenser and incubated at 37 degrees C, 5% CO2, under a humidified atmosphere for 5 hours. Twenty-three nanoliters of compounds and controls (neutral control DMSO or positive control bortezomib at final concentration of 2.3 uM) were subsequently transferred by Kalypsys pintool. For primary screens, the MIPE collection was tested at 11-point dilutions (final concentrations range from 0.78 nM to 46 µM) and the NPC collection at 8-point dilutions (final concentrations range from 0.59 nM to 46 µM). Compounds tested in follow-up screens were assayed at 11-point dilutions. Cells were incubated for 48 hours, followed by addition of 3 uL of CellTiter-Glo (Promega). After a 15min incubation at room temperature, samples were analyzed for luminescence intensity using a ViewLux High-throughput CCD imager equipped with clear filters.
On the technique in general: Quantitative high-throughput screening tests each substance at several concentrations.
In the case of `O=C1NCCc2[nH]c(-c3ccncc3)cc21`, the Potency was 2080 nM (active).

For `COc1cccc2c1C(=O)c1c(O)c3c(c(O)c1C2=O)C[C@@](O)(C(=O)CO)C[C@@H]3O[C@H]1C[C@H](N)[C@H](OC2CCCCO2)[C@H](C)O1` (stereo not given in full), the Potency is 2610 nM (active).

With `O=C(NCc1ccccc1)[C@H](Cc1ccccc1)NC(=O)[C@@H]1O[C@@H]1C(=O)NCCc1ccc(O)cc1`, the Potency was 10400 nM (active).

Turning to `NC(=O)Nc1sc(-c2ccc(F)cc2)cc1C(N)=O`, the Potency was 6570 nM (active).

As to `CNC(=O)c1cccc(-c2ccc3c(N4CCOC[C@H]4C)nc(N4CCOC[C@H]4C)nc3n2)c1`, the Potency was 1470 nM (active).

Turning to `CC(C)N1[N]C(=C2C=c3cc(O)ccc3=N2)c2c(N)ncnc21`, the Potency is 4140 nM (active).

On to `CCN(CC)CCNC(=O)c1c(C)[nH]c(C=C2C(=O)Nc3ccc(F)cc32)c1C`, for which the Potency was 10700 nM (active).

With `COc1ccc(Nc2cc(-c3cnc(N)nc3)nc(N3CCOCC3)n2)cn1`, the Potency is 9270 nM (active).

Take `CCC(C=C[C@@H]1OC(=O)C=C[C@H]1C)=C[C@H](C)CC=CC(C)=C[C@@H](C)C(=O)[C@@H](C)[C@H](O)[C@@H](C)CC(C)=CC(=O)O`: the Potency was 32.2 nM (active).

With `CC(C)C[C@@H](C=O)NC(=O)[C@H](CC(C)C)NC(=O)[C@H](CC(C)C)NC(=O)OCc1ccccc1` (Cbz-Leu-Leu-Leu-aldehyde), the Potency was 1170 nM (active).

In the case of `O=C1c2c(O)cccc2[C@@H]([C@@H]2O[C@H](CO)[C@@H](O)[C@H](O)[C@H]2O)c2cc(CO)cc(O)c21`, the Potency result was “inactive”.

`C#CCC(Cc1cnc2nc(N)nc(N)c2n1)c1ccc(C(=O)N[C@@H](CCC(=O)O)C(=O)O)cc1` (stereo not given in full): the Potency is 65.7 nM (active).

In the case of `CCOC(=O)C1=C(C)NC(=S)NC1c1cccc(O)c1` (stereo not given), the Potency was 11700 nM (active).

On to `Cc1c2oc3c(C)ccc(C(=O)NC4C(=O)NC(C(C)C)C(=O)N5CCCC5C(=O)N(C)CC(=O)N(C)C(C(C)C)C(=O)OC4C)c3nc-2c(C(=O)NC2C(=O)NC(C(C)C)C(=O)N3CCCC3C(=O)N(C)CC(=O)N(C)C(C(C)C)C(=O)OC2C)c(N)c1=O` (stereo not given) (I: TVP[Sar][NMeV] / II: TVP[Sar][NMeV]; ester I:1-I:C, II:1-II:C; linker I:N-II:N via Actinocin(9to1); configuration not given here), for which the Potency was 14.7 nM (active).

On to `COc1cccc2c1C(=O)c1c(O)c3c(c(O)c1C2=O)C[C@@](O)(C(=O)CO)C[C@@H]3O[C@H]1C[C@H](N)[C@@H](O)[C@H](C)O1`, for which the Potency is 293 nM (active).

Turning to `Cc1cnc(Nc2ccc(N3CCN(C)CC3)cc2)nc1Nc1cccc(S(=O)(=O)NC(C)(C)C)c1`, the Potency is 4650 nM (active).

`NS(=O)(=O)OC[C@@H]1C[C@@H](n2ccc3c(N[C@H]4CCc5ccccc54)ncnc32)C[C@H]1O`: the Potency is 14700 nM (active).

Regarding `COc1cc(C=CC(=O)CC(=O)C=Cc2ccc(O)c(OC)c2)ccc1O`, the Potency was 10700 nM (active).

On to `CCS(=O)(=O)Nc1ccc2[nH]c(O)c(C(=Nc3ccc(CN4CCCCC4)cc3)c3ccccc3)c2c1`, for which the Potency was 928 nM (active).

Consider `O=S(=O)(O)CCSSCCS(=O)(=O)O`, for which the Potency result was “inactive”.

On to `O=C1NC(=O)[C@@H](c2cn3c4c(cccc24)CCC3)[C@H]1c1c[nH]c2ccccc12`, for which the Potency is 2330 nM (active).

Take `CC(C)C[C@H](NC(=O)CNC(=O)c1cc(Cl)ccc1Cl)B1OC(=O)CC(CC(=O)O)(C(=O)O)O1` (stereo not given in full): the Potency is 293 nM (active).

In the case of `CC(=O)ON=C1C(c2c(O)[nH]c3cc(Br)ccc23)=Nc2ccccc21`, the Potency is 7370 nM (active).

For the compound `CCOc1cc2ncc(C#N)c(Nc3ccc(OCc4ccccn4)c(Cl)c3)c2cc1NC(=O)C=CCN(C)C`, the Potency was 10400 nM (active).

As for `CC(C)(N)c1ccc(-c2nc3ccccc3nc2-c2ccccc2)cc1`, the Potency is 2930 nM (active).

With `C[C@@]12C(=O)OC(=O)[C@@]1(C)C1CCC2O1`, the Potency is 9270 nM (active).

Regarding `CC(=O)[C@]1(O)Cc2c(O)c3c(c(O)c2[C@@H](O[C@H]2C[C@H](N)[C@@H](O)[C@H](C)O2)C1)C(=O)c1ccccc1C3=O`, the Potency was 82.7 nM (active).

Turning to `CC(=O)SCC(Cc1ccccc1)C(=O)NCC(=O)OCc1ccccc1` (stereo not given), the Potency result was “inactive”.

With `Oc1ccc(-c2ccc(-c3cc(Nc4cccc(CNC5CC5)c4)n[nH]3)cc2)c(O)c1`, the Potency was 2330 nM (active).

With `NC(=O)Nc1cc(-c2ccc(CN3CCOCC3)cc2)sc1C(N)=O`, the Potency is 11700 nM (active).

With `C=C1C(=CC=C2CCC[C@]3(C)[C@@H]([C@H](C)CCCC(C)(C)O)CC[C@@H]23)C[C@@H](O)C[C@@H]1O`, the Potency result was “inactive”.

Take `CN(CC(=O)N(Cc1ccc(C2CCCCC2)cc1)c1ccc(C(=O)O)c(O)c1)S(=O)(=O)c1c(F)c(F)c(F)c(F)c1F`: the Potency is 13100 nM (active).

Take `Cn1cnc(=N)c2[nH]cnc21`: the Potency entry is “inactive”.

As to `CC(C=CC(=O)NO)=C[C@@H](C)C(=O)c1ccc(N(C)C)cc1`, the Potency was 827 nM (active).

As for `O=C(C=Cc1ccc(CN(CCO)CCc2c[nH]c3ccccc23)cc1)NO`, the Potency is 369 nM (active).

For the compound `COc1cccc2c1C(=O)c1c(O)c3c(c(O)c1C2=O)C[C@@](O)(C(=O)CO)C[C@H]3O[C@H]1C[C@H](N)[C@H](O)[C@H](C)O1`, the Potency is 928 nM (active).

`C=CCNC1=C2C[C@@H](C)C[C@H](OC)[C@@H](O)[C@@H](C)C=C(C)[C@H](OC(N)=O)[C@@H](OC)C=CC=C(C)C(=O)NC(=CC1=O)C2=O`: the Potency is 1170 nM (active).

`CC[C@]12C=CCN3CC[C@@]4(c5cc([C@@]6(C(=O)OC)C[C@H]7C[C@@H](C(C)(F)F)CN(Cc8c6[nH]c6ccccc86)C7)c(OC)cc5N(C)[C@H]4[C@@](O)(C(=O)OC)[C@H]1OC(C)=O)[C@@H]32`: the Potency was 522 nM (active).

Turning to `CC(=O)NCC(=O)N1[C@H]2CC[C@H]1c1cc(Nc3ncc(C(F)(F)F)c(NC4CCC4)n3)ccc12`, the Potency was 4140 nM (active).

Turning to `CN[C@@H]1C[C@H]2O[C@@](C)([C@H]1OC)n1c3ccccc3c3c4c(c5c6ccccc6n2c5c31)C(=O)N[C@H]4O`, the Potency is 369 nM (active).
